The values below come from ChEMBL document CHEMBL3988442, “University of Dundee, Small-Polar-MMV Screening Library” (2021).

For some assays here: Entries with a potency or affinity are not part of this list.

Set-up in all cases: scale not given: direction of the effect not stated beside the values
Experiment [1] has as its target Protein translocase subunit SecA (Escherichia coli (strain K12)) (UniProt P10408). The experiment can be described thus: Assay to Identify E. coli SecA ATPase Inhibitors. It is filed as functional. The conditions noted are these: 30 µM.
The target in experiment [2] is T1, Ubiquitin-activating enzyme e1, putative (Leishmania donovani (strain BPK282A1)) (UniProt E9BSI1).
T1 sequence (whole entry): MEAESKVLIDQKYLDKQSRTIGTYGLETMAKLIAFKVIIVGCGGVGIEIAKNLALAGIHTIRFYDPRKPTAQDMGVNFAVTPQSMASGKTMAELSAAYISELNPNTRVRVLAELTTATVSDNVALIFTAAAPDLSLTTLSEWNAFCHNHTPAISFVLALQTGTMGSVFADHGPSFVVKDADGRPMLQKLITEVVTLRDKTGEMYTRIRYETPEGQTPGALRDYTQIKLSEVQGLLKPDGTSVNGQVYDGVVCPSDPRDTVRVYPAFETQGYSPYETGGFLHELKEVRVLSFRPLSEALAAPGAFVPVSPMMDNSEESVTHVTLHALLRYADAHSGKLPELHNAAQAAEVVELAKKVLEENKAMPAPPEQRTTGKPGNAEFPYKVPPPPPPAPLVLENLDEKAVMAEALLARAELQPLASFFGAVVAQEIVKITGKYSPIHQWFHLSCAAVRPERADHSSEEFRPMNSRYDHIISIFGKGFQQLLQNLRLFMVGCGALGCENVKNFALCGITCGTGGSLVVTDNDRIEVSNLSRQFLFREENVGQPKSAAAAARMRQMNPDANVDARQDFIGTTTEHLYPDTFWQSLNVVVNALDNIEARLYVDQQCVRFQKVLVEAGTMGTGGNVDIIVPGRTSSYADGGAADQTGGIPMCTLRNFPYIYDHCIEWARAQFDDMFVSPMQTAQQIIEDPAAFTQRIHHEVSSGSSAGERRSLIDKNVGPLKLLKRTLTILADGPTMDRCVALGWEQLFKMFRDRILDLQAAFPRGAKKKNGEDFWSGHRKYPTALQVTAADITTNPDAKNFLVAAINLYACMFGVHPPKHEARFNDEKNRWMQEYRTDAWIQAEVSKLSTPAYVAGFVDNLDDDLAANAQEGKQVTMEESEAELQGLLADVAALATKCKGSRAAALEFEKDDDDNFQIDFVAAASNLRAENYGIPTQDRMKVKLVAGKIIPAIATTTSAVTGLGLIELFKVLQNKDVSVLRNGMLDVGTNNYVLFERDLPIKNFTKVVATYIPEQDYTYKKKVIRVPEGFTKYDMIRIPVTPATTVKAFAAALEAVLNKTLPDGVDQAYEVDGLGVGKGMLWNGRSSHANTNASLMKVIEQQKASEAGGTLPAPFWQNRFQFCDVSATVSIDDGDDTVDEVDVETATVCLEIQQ
The experiment is described as follows: Leishmania donovani Ubiquitin Activating Enzyme (LdE1). It counts as functional. The following applies: 30 µM.

Experiment [3] addresses AMP-activated protein kinase, AMPK (Homo sapiens) (UniProt P54646+O43741+P54619+Q9UGJ0+Q9Y478+Q13131+Q9UGI9). The experiment can be described thus: AMP-dependent Kinase enzyme assay. An in vitro enzyme assay that detects ADP turnover that is directly proportional to AMPK activity. This uses naive AMPK that is activated during the assay with MK-8722. The conditions noted are these: 30 µM. It counts as functional.

The target of experiment [4] is Sialic acid-binding Ig-like lectin 9 (Homo sapiens) (UniProt Q9Y336). The experiment can be described thus: Hs-Siglec9 ALPHAscreen SOP 20170721. The conditions noted are these: 10 µM. (Bead proximity is the source of the signal in Alpha formats.)
Chain of Sialic acid-binding Ig-like lectin 9 (Homo sapiens) (Q9Y336 whole entry): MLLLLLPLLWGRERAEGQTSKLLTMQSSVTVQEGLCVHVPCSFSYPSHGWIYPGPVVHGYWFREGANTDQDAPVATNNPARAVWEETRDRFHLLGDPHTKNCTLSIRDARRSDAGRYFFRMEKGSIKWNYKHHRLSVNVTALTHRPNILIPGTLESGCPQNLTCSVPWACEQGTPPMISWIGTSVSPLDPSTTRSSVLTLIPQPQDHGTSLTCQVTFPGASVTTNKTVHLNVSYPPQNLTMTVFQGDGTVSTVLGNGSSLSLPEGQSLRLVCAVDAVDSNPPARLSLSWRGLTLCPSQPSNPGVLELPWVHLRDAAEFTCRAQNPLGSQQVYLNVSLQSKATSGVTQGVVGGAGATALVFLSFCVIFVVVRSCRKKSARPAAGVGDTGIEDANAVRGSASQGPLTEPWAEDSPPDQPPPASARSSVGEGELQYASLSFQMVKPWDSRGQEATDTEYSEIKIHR
The subject of a further experiment is Trypanosoma cruzi. The experiment is described as follows: Trypanosoma cruzi phosphomannomutase and mannose-1-phosphate guanylyltransferase assay. It is filed as functional. The following applies: 10 µM.
The target of experiment [5] is T2, Arginase-2, mitochondrial (Homo sapiens) (UniProt P78540).
T2 sequence (whole entry): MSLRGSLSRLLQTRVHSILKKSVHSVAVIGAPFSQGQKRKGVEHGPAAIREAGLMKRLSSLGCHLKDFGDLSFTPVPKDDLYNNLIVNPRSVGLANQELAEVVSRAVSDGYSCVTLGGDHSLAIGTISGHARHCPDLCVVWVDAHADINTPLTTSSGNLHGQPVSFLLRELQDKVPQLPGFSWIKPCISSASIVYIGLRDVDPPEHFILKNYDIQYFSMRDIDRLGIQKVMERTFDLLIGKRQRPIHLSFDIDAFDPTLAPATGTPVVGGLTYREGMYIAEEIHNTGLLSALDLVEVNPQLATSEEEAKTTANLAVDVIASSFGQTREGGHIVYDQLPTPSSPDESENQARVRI
The experiment can be described thus: in vitro enzyme assay to detect the production of urea directly proportional to the activity of Arginase II. Also: in the data most compounds retested in dose-response had high values. It is filed as functional. The conditions noted are these: 33.3 µM.

In experiment [6] the target is T3, Proteasome subunit beta (Trypanosoma cruzi) (UniProt O96673).
T3 sequence (whole entry): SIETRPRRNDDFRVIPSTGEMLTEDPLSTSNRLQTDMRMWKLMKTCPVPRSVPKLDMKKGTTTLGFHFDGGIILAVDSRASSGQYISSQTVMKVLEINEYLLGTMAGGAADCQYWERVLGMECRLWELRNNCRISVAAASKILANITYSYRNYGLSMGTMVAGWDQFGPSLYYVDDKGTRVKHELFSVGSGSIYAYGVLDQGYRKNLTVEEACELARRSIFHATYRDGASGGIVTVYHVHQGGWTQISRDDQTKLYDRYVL
The experiment is described as follows: Trypanosoma cruzi proteasome chymotrypsin-like activity (TcProtChymo) assay. Also: in the data most compounds retested in dose-response had high values. It counts as functional. The following applies: 9.37 µM.

For another experiment, the species on record is Homo sapiens. The experiment is described as follows: To identify inhibition of the IFN signalling (Jak-Stat) pathway via expression of an eGFP reporter gene under the control of an IFN-stimulated response element (ISRE) containing MxA promoter. It is filed as functional. The following applies: 30 µM. For orientation: In a reporter assay the amount or activity of a reporter protein is the signal.

Experiment [7] addresses T4, Tyrosyl-tRNA synthetase, putative (Trypanosoma cruzi (strain CL Brener)) (UniProt Q4DSP6).
T4 sequence (whole entry): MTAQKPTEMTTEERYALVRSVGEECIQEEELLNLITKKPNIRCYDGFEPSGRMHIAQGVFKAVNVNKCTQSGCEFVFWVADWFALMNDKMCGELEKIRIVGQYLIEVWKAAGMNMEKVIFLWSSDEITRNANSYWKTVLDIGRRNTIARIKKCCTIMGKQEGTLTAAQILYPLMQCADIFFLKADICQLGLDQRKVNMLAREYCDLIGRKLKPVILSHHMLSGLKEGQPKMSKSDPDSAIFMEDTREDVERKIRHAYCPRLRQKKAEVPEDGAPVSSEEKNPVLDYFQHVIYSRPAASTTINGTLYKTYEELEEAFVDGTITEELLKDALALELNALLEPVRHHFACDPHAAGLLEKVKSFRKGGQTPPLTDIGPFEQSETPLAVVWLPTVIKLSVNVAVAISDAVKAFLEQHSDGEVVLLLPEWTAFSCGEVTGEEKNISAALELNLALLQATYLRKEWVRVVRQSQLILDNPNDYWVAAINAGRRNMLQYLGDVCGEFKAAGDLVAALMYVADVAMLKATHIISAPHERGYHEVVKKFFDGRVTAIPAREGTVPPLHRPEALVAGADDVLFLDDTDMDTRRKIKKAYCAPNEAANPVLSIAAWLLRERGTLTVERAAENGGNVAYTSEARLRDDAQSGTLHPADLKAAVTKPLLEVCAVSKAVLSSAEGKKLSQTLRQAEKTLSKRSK
The experiment can be described thus: Trypanosoma cruzi tyrosyl tRNA synthetase (TcYRS) _High Tyrosine SOP. Also: in the data most compounds retested in dose-response had high values. It is filed as functional. The conditions noted are these: 30 µM.

For experiment [8], the target named is T4, Tyrosyl-tRNA synthetase, putative (Trypanosoma cruzi (strain CL Brener)). The experiment can be described thus: Trypanosoma cruzi tyrosyl tRNA synthetase (TcYRS) SOP. It is filed as functional. The following applies: 30 µM.
Experiment [9] has as its target Chromo domain-containing protein 1 (Saccharomyces cerevisiae (strain ATCC 204508 / S288c) (Baker's yeast)) (UniProt P32657). The experiment is described as follows: ScCHD-1 Enzyme Inhibition Assay. Also: in the data most compounds retested in dose-response had high values. It is filed as functional. The following applies: 30 µM.

Chain of Protein translocase subunit SecA (Escherichia coli (strain K12)) (P10408 whole entry): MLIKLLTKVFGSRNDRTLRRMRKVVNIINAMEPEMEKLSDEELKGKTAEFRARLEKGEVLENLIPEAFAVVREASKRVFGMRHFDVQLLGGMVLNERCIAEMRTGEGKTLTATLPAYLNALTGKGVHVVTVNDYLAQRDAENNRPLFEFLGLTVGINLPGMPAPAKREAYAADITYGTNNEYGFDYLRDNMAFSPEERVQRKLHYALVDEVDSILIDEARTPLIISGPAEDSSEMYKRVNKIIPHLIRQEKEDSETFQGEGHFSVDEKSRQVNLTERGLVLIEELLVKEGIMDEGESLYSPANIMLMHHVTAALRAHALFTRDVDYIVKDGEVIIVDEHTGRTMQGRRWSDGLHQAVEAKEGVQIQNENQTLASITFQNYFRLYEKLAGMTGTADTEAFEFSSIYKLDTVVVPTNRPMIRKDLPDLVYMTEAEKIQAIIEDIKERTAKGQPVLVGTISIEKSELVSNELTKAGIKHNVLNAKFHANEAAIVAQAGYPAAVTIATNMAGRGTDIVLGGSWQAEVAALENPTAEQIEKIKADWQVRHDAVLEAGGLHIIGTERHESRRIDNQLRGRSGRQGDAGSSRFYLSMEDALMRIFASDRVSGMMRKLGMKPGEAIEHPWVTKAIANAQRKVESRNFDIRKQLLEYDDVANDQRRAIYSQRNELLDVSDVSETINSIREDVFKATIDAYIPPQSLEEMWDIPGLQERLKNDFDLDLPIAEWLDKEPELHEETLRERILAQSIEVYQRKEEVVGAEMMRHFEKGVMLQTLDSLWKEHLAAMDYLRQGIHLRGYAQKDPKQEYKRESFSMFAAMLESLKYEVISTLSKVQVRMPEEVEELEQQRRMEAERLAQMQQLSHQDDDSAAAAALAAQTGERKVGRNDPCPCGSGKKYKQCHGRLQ
Chain of Chromo domain-containing protein 1 (Saccharomyces cerevisiae (strain ATCC 204508 / S288c) (Baker's yeast)) (P32657 whole entry, the tested form may be a part): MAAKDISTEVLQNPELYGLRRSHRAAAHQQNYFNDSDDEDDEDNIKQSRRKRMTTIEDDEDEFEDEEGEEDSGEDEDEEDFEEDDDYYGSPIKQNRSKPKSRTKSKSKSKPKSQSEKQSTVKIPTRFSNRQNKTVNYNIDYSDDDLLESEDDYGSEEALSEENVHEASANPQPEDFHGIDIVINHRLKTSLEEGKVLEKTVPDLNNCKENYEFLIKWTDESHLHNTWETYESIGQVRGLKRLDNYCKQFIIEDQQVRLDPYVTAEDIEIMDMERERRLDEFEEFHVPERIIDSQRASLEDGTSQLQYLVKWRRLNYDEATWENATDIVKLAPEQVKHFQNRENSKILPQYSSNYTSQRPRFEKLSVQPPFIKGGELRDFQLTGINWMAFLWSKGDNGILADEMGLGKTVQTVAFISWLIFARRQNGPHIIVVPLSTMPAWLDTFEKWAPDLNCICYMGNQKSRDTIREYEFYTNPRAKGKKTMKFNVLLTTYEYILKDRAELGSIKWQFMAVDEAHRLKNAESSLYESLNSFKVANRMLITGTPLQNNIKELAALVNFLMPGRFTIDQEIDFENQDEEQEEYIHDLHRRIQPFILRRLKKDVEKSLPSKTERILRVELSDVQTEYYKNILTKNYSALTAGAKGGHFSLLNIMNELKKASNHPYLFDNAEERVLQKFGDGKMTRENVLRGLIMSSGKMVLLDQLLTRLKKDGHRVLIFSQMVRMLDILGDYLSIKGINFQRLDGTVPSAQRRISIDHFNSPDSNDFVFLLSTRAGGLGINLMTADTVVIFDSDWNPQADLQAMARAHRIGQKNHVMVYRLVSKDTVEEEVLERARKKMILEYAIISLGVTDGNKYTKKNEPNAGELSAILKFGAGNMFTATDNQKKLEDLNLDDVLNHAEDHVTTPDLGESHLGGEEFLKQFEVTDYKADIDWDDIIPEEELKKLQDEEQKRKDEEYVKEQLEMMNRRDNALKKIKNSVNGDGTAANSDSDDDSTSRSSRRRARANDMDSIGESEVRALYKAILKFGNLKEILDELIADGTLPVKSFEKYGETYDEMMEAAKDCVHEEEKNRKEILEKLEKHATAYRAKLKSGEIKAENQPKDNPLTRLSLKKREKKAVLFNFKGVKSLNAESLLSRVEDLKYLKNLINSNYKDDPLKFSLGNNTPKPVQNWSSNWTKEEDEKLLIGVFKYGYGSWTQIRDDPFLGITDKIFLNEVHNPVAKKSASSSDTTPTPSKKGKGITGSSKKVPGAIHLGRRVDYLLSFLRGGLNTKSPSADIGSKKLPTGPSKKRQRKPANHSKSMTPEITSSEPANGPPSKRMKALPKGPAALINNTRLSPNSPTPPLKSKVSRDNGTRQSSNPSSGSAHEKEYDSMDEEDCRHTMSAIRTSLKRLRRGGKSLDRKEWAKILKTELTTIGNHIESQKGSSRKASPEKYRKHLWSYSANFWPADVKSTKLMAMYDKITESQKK

Consider `Cc1ccn(-c2ccc(C(=O)N3CCCC(C(N)=O)C3)cc2)n1` (stereo not given), for which the Percent Effect in experiment [1] was -6.07%; in experiment [2], 10.1%; in experiment [3] it was -10.5%; in experiment [4] it was 3.7%; in the experiment with Trypanosoma cruzi, -5%; in [5], -1.9%. Further, the Percent Effect in experiment [6] is 5.16%; in the experiment listed under Homo sapiens it was 28.1%; in [7], 0.493%; in [8] it was 8.86%; in experiment [9], -4.17%.
Consider `Cc1nnc2n1CCN(C(=O)c1cc(Cl)c(Cl)n1C)C2`, for which the Percent Effect was -1.98% in experiment [1]; 5.26% in experiment [2]; -1.75% in experiment [3]; 6.76% in experiment [4]; 2.63% in the experiment on Trypanosoma cruzi; -1.53% in experiment [5]. For the same molecule, the Percent Effect is 0.501% in experiment [6]; -1.85% in the experiment filed under Homo sapiens; -1.47% in experiment [7]; 7.32% in experiment [8]; -1.57% in experiment [9].
For `O=C(NCCC(=O)N1CCCc2ccccc21)c1c(O)cc(F)cc1F`, the Percent Effect in [1] was -5.79%; in [2] it was 10.4%; in [3], -0.269%; in [4], 9.22%; with Trypanosoma cruzi it was 6.95%; in experiment [5], -1.47%. The Percent Effect is 11.1% in experiment [6]; 22.7% in the experiment listed under Homo sapiens; -0.952% in experiment [7]; -49.4% in experiment [8]; -16.6% in experiment [9].
As for `O=C(CN1CCc2c(ncn2C2CC2)C1)NC1CC1`, the Percent Effect in experiment [1] is -2.66%; in [2], -3.8%; in [3] it was -0.272%; in experiment [4] it was 5.53%; in the experiment on Trypanosoma cruzi, -2.56%; in experiment [5], 3.66%. For the same molecule, the Percent Effect is 9.09% in experiment [6]; 5.09% in the experiment listed under Homo sapiens; 2.08% in experiment [7]; 5.06% in experiment [8]; -4.23% in experiment [9].
With `COc1c(CNCc2ccc(C(=O)NC3CC3)cc2)c(C)nn1C`, the Percent Effect in [1] is -3.12%; in experiment [2], 8.86%; in experiment [3], -1.46%; in experiment [4], 6.83%; in the experiment on Trypanosoma cruzi it was -3.18%; in [5], 2.8%. Further, the Percent Effect in experiment [6] is 11%; in the experiment filed under Homo sapiens, 9.67%; in [7], 1.04%; in [8], 12.7%; in experiment [9] it was -6.42%.
As to `NC(=O)C1CN(Cc2c[nH]cn2)CCN(C2CCOCC2)C1` (stereo not given), the Percent Effect in experiment [1] is 1.35%; in [2] it was 4.05%; in [3], 5.54%; in [4] it was 9.65%; with Trypanosoma cruzi, -7.12%; in [5], 18.8%. The Percent Effect in experiment [6] is 7.02%; in the experiment filed under Homo sapiens, 19.2%; in experiment [7] it was 12.9%; in [8], 19.5%; in experiment [9], -6.44%.
For `Cn1ccc(C(=O)N2CCC[C@]3(C[C@@H](OCc4ccccn4)CO3)C2)n1`, the Percent Effect is -3.65% in [1]; 13.5% in [2]; 2.83% in experiment [3]; -1.64% in experiment [4]; -2.64% in the experiment with Trypanosoma cruzi; 8.6% in experiment [5]. Moreover, the Percent Effect in [6] was 15.1%; in the experiment filed under Homo sapiens, 2.73%; in [7] it was 8.65%; in experiment [8], 17.9%; in experiment [9], -1.5%.
With `Cc1nc(CN2CCCC(N(C)CCc3ccncc3)C2)no1` (stereo not given), the Percent Effect in experiment [1] was 0.743%; in experiment [2] it was 18.9%; in [3], -12.8%; in experiment [4], -5.86%; with Trypanosoma cruzi, -2.51%; in [5], 6.84%. Further, the Percent Effect in experiment [6] was 10.4%; in the experiment listed under Homo sapiens it was 24.3%; in experiment [7], 0%; in experiment [8] it was 13.4%; in [9], 0.929%.
As for `CN(C)C(=O)N1CCN(C(=O)CCc2ccccc2)[C@H]2CS(=O)(=O)C[C@H]21`, the Percent Effect was -0.417% in [1]; 5.41% in experiment [2]; -5.99% in experiment [3]; 6.47% in experiment [4]; 4.44% in the experiment with Trypanosoma cruzi; -2.86% in [5]. The Percent Effect in experiment [6] is 15.3%; in the experiment listed under Homo sapiens, 23.4%; in experiment [7], 8.99%; in experiment [8], 9.76%; in [9], -2.21%.
Take `Cn1cc2c(n1)C(CNC(=O)Cc1ccsc1)OCC2` (stereo not given): the Percent Effect in [1] was -4.65%; in experiment [2], 7.79%; in [3], -2.5%; in experiment [4], -0.415%; with Trypanosoma cruzi, 4.83%; in experiment [5], -7.1%. Also, the Percent Effect was 2.26% in experiment [6]; 7.06% in the experiment filed under Homo sapiens; 2.12% in experiment [7]; 3.85% in [8]; -6.29% in experiment [9].
